# Reference: publication PMC11062922 (Nature Chemical Biology, 2023)
# Like-named read-outs stand apart in the source and are kept apart here.
# What was measured:
# Design in all cases: species or system human, MV4-11 + K-562 + COLO205 + SK-N-BE2 + OVCAR-8
# ADRBK1 = conditions: read-out: apparent Kd, n = 1
# AURKA = conditions: read-out: apparent Kd; compound concentrations:100 nM and 1000 nM (sheet 'Samples'); n = 1
# CDC42BPA = conditions: read-out: apparent Kd, n = 1
# CDC42BPB = conditions: read-out: apparent Kd, n = 1
# CDC42BPG = conditions: read-out: apparent Kd, n = 1
# CDK6 = conditions: read-out: apparent Kd, n = 1
# CDKL5 = conditions: read-out: apparent Kd; compound concentrations:100 nM and 1000 nM (sheet 'Samples'); n = 1
# CHEK1 = conditions: read-out: apparent Kd; compound concentrations:100 nM and 1000 nM (sheet 'Samples'); n = 1
# CSNK1G1 = conditions: read-out: apparent Kd; compound concentrations:100 nM and 1000 nM (sheet 'Samples'); n = 1
# FN3KRP = conditions: read-out: apparent Kd; compound concentrations:100 nM and 1000 nM (sheet 'Samples'); n = 1
# MTHFD1 = conditions: read-out: apparent Kd; compound concentrations:100 nM and 1000 nM (sheet 'Samples'); n = 1
# NUAK1 = conditions: read-out: apparent Kd; compound concentrations:100 nM and 1000 nM (sheet 'Samples'); n = 1
# NUAK2 = conditions: read-out: apparent Kd; compound concentrations:100 nM and 1000 nM (sheet 'Samples'); n = 1
# PDXK = conditions: read-out: apparent Kd; compound concentrations:100 nM and 1000 nM (sheet 'Samples'); n = 1
# PKN1 = conditions: read-out: apparent Kd, n = 1
# PKN2 = conditions: read-out: apparent Kd; compound concentrations:100 nM and 1000 nM (sheet 'Samples'); n = 1
# PRKAA1 = conditions: read-out: apparent Kd; compound concentrations:100 nM and 1000 nM (sheet 'Samples'); n = 1
# PRKACA = conditions: read-out: apparent Kd, compound concentrations: 100 nM and 1000 nM (sheet 'Samples'), n = 1
# PRKACB = conditions: read-out: apparent Kd, n = 1
# PRKAG1 = conditions: read-out: apparent Kd; compound concentrations:100 nM and 1000 nM (sheet 'Samples'); n = 1
# PRKAG2 = conditions: read-out: apparent Kd; compound concentrations:100 nM and 1000 nM (sheet 'Samples'); n = 1
# PRKCA = conditions: read-out: apparent Kd; compound concentrations:100 nM and 1000 nM (sheet 'Samples'); n = 1
# PRKCB = conditions: read-out: apparent Kd; compound concentrations:100 nM and 1000 nM (sheet 'Samples'); n = 1
# PRKCD = conditions: read-out: apparent Kd; compound concentrations:100 nM and 1000 nM (sheet 'Samples'); n = 1
# PRKCQ = conditions: read-out: apparent Kd; compound concentrations:100 nM and 1000 nM (sheet 'Samples'); n = 1
# PRKG1 = conditions: read-out: apparent Kd, n = 1
# PRKX;PRKY = conditions: read-out: apparent Kd, n = 1
# ROCK1 = conditions: read-out: apparent Kd, n = 1
# ROCK2 = conditions: read-out: apparent Kd, n = 1
# RPS6KA5 = conditions: read-out: apparent Kd, n = 1
# RPS6KB1 = conditions: read-out: apparent Kd, n = 1
# ADK = conditions: read-out: apparent Kd, n = 1
# COX5A = conditions: read-out: apparent Kd; compound concentrations: 100 nM and 1000 nM (sheet 'Samples'), CATDS: 0.19729380709152999; n = 1
# MAP2K2 = conditions: read-out: apparent Kd; compound concentrations: 100 nM and 1000 nM (sheet 'Samples'), CATDS: 0.19454488197691899; n = 1
# NQO1 = conditions: read-out: apparent Kd; compound concentrations: 100 nM and 1000 nM (sheet 'Samples'), CATDS: 0.179031281586436; n = 1
# RAN = conditions: read-out: apparent Kd; compound concentrations: 100 nM and 1000 nM (sheet 'Samples'), CATDS: 0.206069741930102; n = 1
# CLK3 = conditions: read-out: apparent Kd; compound concentrations: 100 nM and 1000 nM (sheet 'Samples'), CATDS: 0.34896481785662797; n = 1
# AURKB = conditions: read-out: apparent Kd; compound concentrations: 100 nM and 1000 nM (sheet 'Samples'), CATDS: 4.53976270719329E-2; n = 1
# MELK = conditions: read-out: apparent Kd; compound concentrations: 100 nM and 1000 nM (sheet 'Samples'), CATDS: 4.0337872556692203E-2; n = 1
# [1] = compound concentrations:100 nM and 1000 nM (sheet 'Samples')
smiles,measurement,setting,value
COc1ccc(O)c(C(=O)c2ccc(C(=O)O[C@@H]3CCCNC[C@H]3NC(=O)c3ccncc3)cc2)c1F.Cl [RO0480500-002],potency estimated from few doses,ADRBK1; [1],119 nM
same,potency estimated from few doses,AURKA,693 nM
same,potency estimated from few doses,CDC42BPA; [1],413 nM
same,potency estimated from few doses,CDC42BPB; [1],51.3 nM
same,potency estimated from few doses,CDC42BPG; [1],630 nM
same,potency estimated from few doses,CDK6; [1],2090 nM
same,potency estimated from few doses,CDKL5,237 nM
same,potency estimated from few doses,CHEK1,26.5 nM
same,potency estimated from few doses,CSNK1G1,2260 nM
same,potency estimated from few doses,FN3KRP,764 nM
same,potency estimated from few doses,MTHFD1,1020 nM
same,potency estimated from few doses,NUAK1,16.5 nM
same,potency estimated from few doses,NUAK2,150 nM
same,potency estimated from few doses,PDXK,1410 nM
same,potency estimated from few doses,PKN1; [1],116 nM
same,potency estimated from few doses,PKN2,241 nM
same,potency estimated from few doses,PRKAA1,485 nM
same,potency estimated from few doses,PRKACA; CATDS: 9.7859849759824202E-2,12.8 nM
same,potency estimated from few doses,PRKACB; [1],21.1 nM
same,potency estimated from few doses,PRKAG1,1510 nM
same,potency estimated from few doses,PRKAG2,75 nM
same,potency estimated from few doses,PRKCA,227 nM
same,potency estimated from few doses,PRKCB,506 nM
same,potency estimated from few doses,PRKCD,25.7 nM
same,potency estimated from few doses,PRKCQ,769 nM
same,potency estimated from few doses,PRKG1; [1],4.47 nM
same,potency estimated from few doses,PRKX;PRKY; [1],40.2 nM
same,potency estimated from few doses,ROCK1; [1],19.2 nM
same,potency estimated from few doses,ROCK2; [1],19.1 nM
same,potency estimated from few doses,RPS6KA5; [1],75 nM
same,potency estimated from few doses,RPS6KB1; [1],38.6 nM
COc1ccc(Nc2nccc(NCCNC(=O)Nc3ccccc3F)n2)cc1 [GSK1379901A],potency estimated from few doses,"ADK; compound concentrations: 100 nM and 1000 nM (sheet 'Samples'), CATDS: 0.22973332446561601",1220 nM
same,potency estimated from few doses,COX5A,1630 nM
same,potency estimated from few doses,MAP2K2,1680 nM
same,potency estimated from few doses,NQO1,2010 nM
same,potency estimated from few doses,RAN,1490 nM
CC(=O)N[C@@H](Cc1ccc(OP(=O)(O)O)cc1)C(=O)N[C@H]1CCC(=O)N2CCC[C@@H](C(=O)NCc3ccc(O)cc3)N2C1=O [RO0324381-000],potency estimated from few doses,ADK; [1],1270 nM
COc1ccc(CNC(=O)NC2CCN(c3ccnc(Nc4ccc(OC)cc4)n3)C2)cc1 (stereo not shown) [GSK1379727A],potency estimated from few doses,"ADRBK1; compound concentrations: 100 nM and 1000 nM (sheet 'Samples'), CATDS: 0.35126637263884503",1270 nM
same,potency estimated from few doses,"CDK6; compound concentrations: 100 nM and 1000 nM (sheet 'Samples'), CATDS: 0.30417888081932698",1700 nM
same,potency estimated from few doses,CLK3,1280 nM
CCNCC(Cc1ccccc1)NC(=O)c1cc(Br)c(-c2ccnc3[nH]ccc23)s1.CCNCC(Cc1ccccc1)NC(=O)c1cc(Br)c(-c2ccnc3[nH]ccc23)s1.Cl.Cl (stereo not shown) [GSK1383280A],potency estimated from few doses,"ADRBK1; compound concentrations: 100 nM and 1000 nM (sheet 'Samples'), CATDS: 4.4620595418211097E-2",971 nM
same,potency estimated from few doses,AURKB,888 nM
same,potency estimated from few doses,"CDC42BPA; compound concentrations: 100 nM and 1000 nM (sheet 'Samples'), CATDS: 4.6703340399090902E-2",771 nM
same,potency estimated from few doses,"CDC42BPB; compound concentrations: 100 nM and 1000 nM (sheet 'Samples'), CATDS: 8.1718607262500007E-2",103 nM
same,potency estimated from few doses,"CDC42BPG; compound concentrations: 100 nM and 1000 nM (sheet 'Samples'), CATDS: 0.122976821527932",38.1 nM
same,potency estimated from few doses,MELK,1780 nM
same,potency estimated from few doses,"PKN1; compound concentrations: 100 nM and 1000 nM (sheet 'Samples'), CATDS: 5.5828153237378199E-2",359 nM
same,potency estimated from few doses,PRKACA; CATDS: 0.15364930572584601,24.4 nM
same,potency estimated from few doses,"PRKACB; compound concentrations: 100 nM and 1000 nM (sheet 'Samples'), CATDS: 8.6308392593060404E-2",88.6 nM
same,potency estimated from few doses,"PRKG1; compound concentrations: 100 nM and 1000 nM (sheet 'Samples'), CATDS: 0.45709294819491503",4.21 nM
same,potency estimated from few doses,"PRKX;PRKY; compound concentrations: 100 nM and 1000 nM (sheet 'Samples'), CATDS: 6.11631694313804E-2",256 nM
same,potency estimated from few doses,"ROCK1; compound concentrations: 100 nM and 1000 nM (sheet 'Samples'), CATDS: 0.130780563846252",33.5 nM
same,potency estimated from few doses,"ROCK2; compound concentrations: 100 nM and 1000 nM (sheet 'Samples'), CATDS: 0.120469396164387",39.8 nM
same,potency estimated from few doses,"RPS6KA5; compound concentrations: 100 nM and 1000 nM (sheet 'Samples'), CATDS: 4.3322192000587102E-2",1140 nM
same,potency estimated from few doses,"RPS6KB1; compound concentrations: 100 nM and 1000 nM (sheet 'Samples'), CATDS: 4.8981649950923703E-2",617 nM
